Compounds with a hit are over-represented: about 5% of the library has one in this group of screens.
ALR H2O2 inh: blocks human ALR sulfhydryl oxidase activity; 3.8% of 290,000 active; purified ALR, DTT oxidation, H2O2 HRP-luminol luminescence; P55789; inhibition, % (test concentration not listed); AID 485317;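 active means mean replicate inhibition above about 79%, with every replicate also reaching it, limit read from the data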
CHT PAM: human CHT allosteric activation; CHT-expressing cells, membrane potential dye, choline EC20; stronger effect = higher value; LV-AA mutant CHT in HEK293 cells; B-score at 10 µM; 0.49% of 310,000 active;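 active means initial fluorescence not abnormally high and integrated response B-score, plate-corrected, over 3 SD above library mean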
PREPL inhibitor: inhibitors of human prolyl oligopeptidase-like enzyme PREPL | Q4J6C6 | recombinant PREPL, fluorescence polarization activity-based probe | inhibition, % at 5.96 µM | 0.68% of 320,000 active; in the data active means inhibition above about 43%
Target sequence (Q4J6C6 whole entry, looked up): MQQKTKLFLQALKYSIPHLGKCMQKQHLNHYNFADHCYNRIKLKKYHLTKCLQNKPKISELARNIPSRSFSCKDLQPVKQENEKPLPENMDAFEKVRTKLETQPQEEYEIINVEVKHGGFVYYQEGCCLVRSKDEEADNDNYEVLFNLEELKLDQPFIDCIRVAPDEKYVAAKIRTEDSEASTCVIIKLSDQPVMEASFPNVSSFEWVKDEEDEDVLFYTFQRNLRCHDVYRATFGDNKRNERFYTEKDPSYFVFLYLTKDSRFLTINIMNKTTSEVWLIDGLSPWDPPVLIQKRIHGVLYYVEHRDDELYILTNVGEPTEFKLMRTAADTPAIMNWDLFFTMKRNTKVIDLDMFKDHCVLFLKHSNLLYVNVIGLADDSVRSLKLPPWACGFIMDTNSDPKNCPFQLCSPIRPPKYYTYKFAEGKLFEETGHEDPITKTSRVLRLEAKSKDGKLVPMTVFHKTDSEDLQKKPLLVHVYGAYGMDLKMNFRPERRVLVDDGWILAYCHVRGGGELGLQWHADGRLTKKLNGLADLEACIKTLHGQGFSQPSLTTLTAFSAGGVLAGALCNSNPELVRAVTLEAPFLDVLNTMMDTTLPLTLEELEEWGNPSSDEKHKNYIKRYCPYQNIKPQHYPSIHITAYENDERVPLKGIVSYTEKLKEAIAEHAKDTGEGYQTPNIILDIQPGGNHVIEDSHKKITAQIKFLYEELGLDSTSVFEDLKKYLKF
AI-2 QS mod: Vibrio harveyi AI-2 quorum sensing modulation. Vibrio harveyi JMH597 AI-2 luminescence/OD600 ratio, 9 h; stronger effect = lower value; strain lacks LuxN and CqsS sensors; 0 = neutral-control median. activity change, % at 7.5 µM. 0.4% of 300,000 active; in the data active means activity change below about -75%, passing the limit was not always enough;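 further: luminescence divided by OD600 gain over 9 h not by final OD600 alone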
CHT block: human CHT choline transport inhibition. Q9GZV3. CHT-expressing cells, membrane potential dye, choline response; stronger effect = lower value. B-score at 10 µM. 0.86% of 310,000 active. AID 488975;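 active means B-score over 3 SD under the library average, and starting fluorescence ratio not unusually high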;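 further: choline stimulus applied at its EC90 after an EC20 pre-addition; B-score computed on integrated fluorescence ratio after choline addition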
CHT inh conf: confirmation of human choline transporter CHT inhibitors; shares compounds with CHT block; CHT-expressing cells, choline membrane potential dye; LV-to-AA substituted CHT, HEK293 cells; CHT activity remaining % of control (stronger effect = lower value), % at 10 µM; 70% of 2,400 active; AID 493221;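 active means choline transporter activity left, mean of duplicates at 10 µM, below buffer-only control mean minus 3 SD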;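 further: depolarization triggered by choline at its EC90 following an EC20 pre-addition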
HEK293 MPD ctr: counter-screen for CHT inhibitors: effect in parental HEK293 cells; AID 493222; shares compounds with CHT block; membrane potential ratio readout (active if shifted either direction beyond buffer ±3SD; no single direction) at 10 µM; 4% of 2,400 active; membrane potential dye, choline response; active = decrease or increase beyond buffer ±3SD;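 further: parental cells lack the transporter so any hit is non-specific; ratio is peak minus trough fluorescence over baseline after EC90 choline challenge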
A number is an active result; – = inactive; · = not tested or not shown.

SMILES | ALR H2O2 inh | CHT PAM | PREPL inhibitor | AI-2 QS mod | CHT block | CHT inh conf | HEK293 MPD ctr
CCCc1cc(=O)[nH]c(SCC(=O)N2CCCC2=O)n1 | · | – | – | – | – | · | ·
Cc1ccc(Cn2c(=N)n(CC(O)COc3ccccc3)c3ccccc32)cc1 (stereo unspecified) | – | – | – | – | -8.2 | 38% | –
Cc1csc(NS(=O)(=O)c2cccc([N+](=O)[O-])c2)n1 | – | – | – | – | – | · | ·
O=C1OCCC1Sc1nc(-c2ccccc2)cs1 (stereo unspecified) | – | – | – | – | -9.1 | 39% | –
CCOC(=O)CCCCCC(=O)Nc1ccc2c(c1)CC(=O)N([C@H](C)CO)C[C@H](C)[C@H](CN(C)S(=O)(=O)c1ccc(OC)cc1)O2 | – | · | – | · | · | · | ·
CCOC(=O)C1CCN(c2c(NCCC(C)C)c(=O)c2=O)CC1 | – | – | – | – | -6.4 | – | –
COc1ccccc1Nc1ncnc2nc[nH]c12 | – | – | – | – | – | · | ·
COc1ccc(-c2cc(C(F)(F)F)n3ncc(C(=O)N(C)Cc4ccccc4)c3n2)cc1 | – | – | – | – | – | · | ·
COc1ccc2c(C)cc(SCC(=O)NCCN3C(=O)CSC3=O)nc2c1 | – | – | – | – | – | · | ·
O=C(NNC(=S)Nc1ccc(Cl)cc1)c1ccccc1OC(F)F | · | – | – | – | -5.4 | 44% | –
CCOC(=O)c1sc(NC(=O)c2ccco2)nc1C | – | – | – | – | – | · | ·
O=C(O)c1cccc(CSc2ncn[nH]2)c1 | – | – | – | – | -6.1 | – | –
Cc1cc(C)cc(NC(=O)c2ccc(N3C(=O)C4CCCCC4C3=O)cc2)c1 (stereo unspecified) | – | – | – | – | -5.52 | 64.6% | –
CCCc1nc2oc3c(NCc4ccccn4)ncnc3c2c2c1COC(C)(C)C2 | · | – | – | – | – | · | ·
Cc1ccc(C)c(OC(C)C(=O)Nc2ccc(S(=O)(=O)Nc3nccs3)cc2)c1 (stereo unspecified) | – | – | – | – | – | · | ·
CC1CCN(S(=O)(=O)c2ccc3c(c2)N(CC(=O)NCCCN2C(C)CCCC2C)C(=O)CO3)CC1 (stereo unspecified) | – | – | – | – | -7.4 | 34% | –
O=C(NCC1CCCN1S(=O)(=O)c1cccs1)c1ccccc1F (stereo unspecified) | – | – | – | – | – | · | ·
CCOC(=O)c1cc(C(=O)Nc2ccccc2F)nn1C | – | – | – | – | – | · | ·
CCN1CCN(c2ncnc3scc(-c4ccc(C)cc4)c23)CC1 | – | – | – | – | -9.9 | 22% | –
CCN(CC(=O)NCc1cccs1)S(=O)(=O)c1ccc(C(C)C)cc1 | · | – | – | – | -5 | 60% | –
COc1cc(CCC(=O)OCC(=O)NCc2ccc(Cl)cc2)cc(OC)c1OC | – | – | – | – | -6.5 | 66% | –
Cc1cc(C)c(S(=O)(=O)/N=C2\C=C(Nc3ccc(C(=O)O)cc3)C(=O)c3ccccc32)c(C)c1 | · | – | – | – | -5.6 | 25% | –
O=c1c(-c2ccccc2)c[nH]n1-c1cccc([N+](=O)[O-])c1 | – | – | – | – | -6.25 | 45.4% | –
CCc1noc(C)c1C(=O)OC(C)C(=O)Nc1ccc(Cl)cn1 (stereo unspecified) | – | · | – | · | · | · | ·
O=C(N/N=C/c1cccc2ccccc12)c1ccncc1 | – | – | – | – | – | · | ·
SMILES | ALR H2O2 inh | CHT PAM | PREPL inhibitor | AI-2 QS mod | CHT block | CHT inh conf | HEK293 MPD ctr
O=C(NCCCN1CCCC1)c1ccc2c(c1)N(Cc1ccccc1)CCS2 | 99 | – | – | – | -5.4 | 36% | 4
O=C(NC1CCCC1)C1CCCN(C(=O)Nc2ccccc2)C1 (stereo unspecified) | · | – | – | – | – | · | ·
CCOc1ccc(-n2c(SCc3nc(-c4cccs4)no3)nnc2-c2ccncc2)cc1 | – | – | – | – | -5 | – | –
CCn1c(SCC(=O)NCCc2ccccc2)nnc1-c1cccs1 | – | – | – | – | – | · | ·
Nc1ccc(C(=O)N/N=C/c2cn(Cc3ccccc3F)c3ccccc23)cc1 | – | – | · | – | – | · | ·
COC(=O)c1ccc(C)c(NC(=O)CSc2nc3[nH]c(=O)cc(O)c3s2)c1 | – | · | – | · | · | · | ·
O=C(COc1coc(CN2CCc3ccccc32)cc1=O)NCCc1ccccc1 | – | – | – | – | – | · | ·
O=C(Nc1ccc(F)cc1)c1nc2c(nnn2Cc2cccc3ccccc23)c(=O)[nH]1 | · | – | – | – | – | · | ·
CC(C)NC(=O)Nc1ccc2c(c1)CC(=O)N([C@@H](C)CO)C[C@H](C)[C@@H](CN(C)C(=O)NC1CCCCC1)O2 | · | · | – | · | · | · | ·
CC(C)[C@H](NC(=O)c1ccccc1)C(=O)OCC(=O)c1ccc2c(c1)NC(=O)CO2 | – | – | – | – | -9 | 33% | –
Brc1ccc(C2=Nc3ccccc3C(c3ccncc3)=NN2)cc1 | – | – | – | – | -11 | – | –
N=C(N)SCc1ccccn1 | – | – | – | – | -5.94 | 33.4% | –
O=C(NNC(=S)Nc1ccc(Cl)cc1Cl)c1ccc(N2CCOCC2)c([N+](=O)[O-])c1 | – | – | – | – | -5.5 | 35% | –
CC(C)CN1CCC(Oc2cccc(C(=O)NCCc3ccccc3)c2)CC1 | – | – | – | – | -12 | 21% | –
O=C(c1cc(-c2ccccc2O)on1)N1CCc2ccccc2C1 | – | – | – | – | – | · | ·
CC(Oc1ccccc1Cl)C(=O)Nc1ccc(S(=O)(=O)Nc2nccs2)cc1 (stereo unspecified) | · | – | – | – | -7.7 | 65% | –
Cc1ccc(Nc2nnc(C3C(=O)N(C)C4(C)CC3c3cc(Br)ccc3O4)s2)cc1 (stereo unspecified) | – | – | – | – | -5.5 | – | –
O=C(CC(c1ccccc1)c1ccccc1)Nc1ccncc1 | – | – | – | – | -5.9 | 56% | –
CCOC(=O)c1sc(NC(=O)C2CC(=O)N(c3ccc(OCC)cc3)C2)nc1C (stereo unspecified) | · | – | – | – | – | · | ·
Cc1c(NC(=O)CSc2nnc(C(C)Oc3ccc(Cl)cc3)n2-c2ccccc2)c(=O)n(-c2ccccc2)n1C (stereo unspecified) | – | – | – | – | -10 | 22% | –
CC1(c2ccc3c(c2)OCCCO3)NC(=O)N(CC(=O)Nc2cccc(C#N)c2)C1=O (stereo unspecified) | · | · | – | · | · | · | ·
CC[C@@H](C)C(NC(=O)OC(C)(C)C)c1cn([C@@H](CCCCNC(=O)OC(C)(C)C)C(=O)N2CCN(C(=O)OC(C)(C)C)CC2)nn1 (stereo partly specified) | – | – | – | – | -11 | – | –
CC(C)(C)CC(C)(C)NC(=S)Nc1ccc2nc(-c3ccccn3)c(-c3ccccn3)nc2c1 | – | – | – | – | -8.4 | 45% | –
CCOc1ccccc1NC(=O)CN1CCCCCC1 | – | – | – | – | – | · | ·
N#Cc1c(C(F)(F)F)cc(-c2cccc(Cl)c2)[nH]c1=O | – | – | – | – | -5.2 | – | –
CCCCCCCCC[n+]1cccc2c3ccccc3ccc21 | – | – | – | – | -6.8 | 59% | –

Assay outcomes: PubChem, several laboratories
